Laboratory results reported in PubChem BioAssay (Tox21).
The source made the active and inactive calls. Unless noted, calls follow the shape of the dose curve; as a rule, active = well fitted curve in the direction sought with a large enough effect in the repeat runs; inconclusive = weak or mixed curves; inactive = no such curve, though single readings can be large; an effect the other way counts as inactive or inconclusive.

Legend:
[1] = qHTS assay to test for compound auto fluorescence at 590 nm (red) in HepG2 cells (AID 720674)
How it was run: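 Compound auto-fluorescence is scored relative to Rose Bengal sodium, measured at 540/590 nm in live HepG2 cultures after 1 hr compound contact (37 C, 5% CO2).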

[2] = qHTS assay to test for compound auto fluorescence at 460 nm (blue) in HEK293 cells (AID 720678)
How it was run: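 HEK293 cells (2,000/well, medium with 10% dialyzed FBS) attached 4-5 hr, then exposed to compound overnight at 37C, 5% CO2. Blue fluorescence read at 405/460 nm, with triamterene as reference fluorophore.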

[3] = qHTS assay to test for compound auto fluorescence at 460 nm (blue) in HEK293 cell free culture (AID 720681)
How it was run: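 Test compounds were pinned into cell-free culture medium (DMEM with 10% FBS) and fluorescence was read directly at Ex/Em 405/460 nm. Signals were expressed as fluorescence equivalents of triamterene, with DMSO vehicle as control.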

[4] = qHTS assay to test for compound auto fluorescence at 590 nm (red) in HEK293 cell free culture (AID 720683)
How it was run: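 Tox21 10K library compounds were pinned into cell-free DMEM with 10% FBS and fluorescence was read at excitation 540 nm. Activity is expressed as Rose Bengal sodium equivalency.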

[5] = qHTS assay to test for compound auto fluorescence at 460 nm (blue) in HepG2 cells (AID 720687)
How it was run: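 Cells (2,000/well in MEM with 10% FBS) attached overnight at 37 C, then were exposed to compound or DMSO for 1 hr at 37 C, 5% CO2. Fluorescence read at Ex/Em 405/460 nm, expressed as triamterene-equivalent signal.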

[6] = target: Glucocorticoid receptor (Homo sapiens) (UniProt P04150); experiment: qHTS assay to identify small molecule antagonists of the glucocorticoid receptor (GR) signaling pathway (AID 720692; active = well fitted inhibition curve with a large enough effect in the signal ratio in the repeat runs, not every such curve was filed as active; inconclusive = weak or mixed curves, or effect the other way; inactive = no such curve, though single readings can be large or run the other way; the % refers to the signal ratio; also: potency is read from the fitted curve at half-maximal effect)
Chain of Glucocorticoid receptor (Homo sapiens) (P04150 whole entry, looked up): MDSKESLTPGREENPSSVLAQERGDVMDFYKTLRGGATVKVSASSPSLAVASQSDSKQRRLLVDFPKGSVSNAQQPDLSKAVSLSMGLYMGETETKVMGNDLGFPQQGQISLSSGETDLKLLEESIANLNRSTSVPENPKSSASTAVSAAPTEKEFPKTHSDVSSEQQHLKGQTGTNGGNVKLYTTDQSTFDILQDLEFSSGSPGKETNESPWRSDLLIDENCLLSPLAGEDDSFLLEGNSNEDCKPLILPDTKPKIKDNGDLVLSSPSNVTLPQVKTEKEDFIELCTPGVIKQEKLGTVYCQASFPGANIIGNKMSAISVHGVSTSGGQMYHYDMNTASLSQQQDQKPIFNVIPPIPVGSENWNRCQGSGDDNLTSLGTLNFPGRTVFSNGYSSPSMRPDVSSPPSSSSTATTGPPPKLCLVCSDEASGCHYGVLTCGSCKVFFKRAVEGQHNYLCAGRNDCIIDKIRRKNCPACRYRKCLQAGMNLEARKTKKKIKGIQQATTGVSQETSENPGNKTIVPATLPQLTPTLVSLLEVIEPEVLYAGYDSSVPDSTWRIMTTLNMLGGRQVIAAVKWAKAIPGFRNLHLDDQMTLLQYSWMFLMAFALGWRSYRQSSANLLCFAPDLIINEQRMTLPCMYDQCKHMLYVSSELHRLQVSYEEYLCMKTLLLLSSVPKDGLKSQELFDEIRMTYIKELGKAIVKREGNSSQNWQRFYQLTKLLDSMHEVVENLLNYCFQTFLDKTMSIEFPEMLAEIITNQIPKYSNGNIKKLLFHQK
How it was run: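 Tox21 10K library screened in concentration-response for blockade of dexamethasone (5 nM final)-induced GRE-bla reporter activity in HeLa cells; 18 h treatment, fluorescence read.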

[7] = qHTS assay for identifying genotoxic compounds that show differential cytotoxicity against isogenic chicken DT40 cell lines with known DNA damage response pathways - wild type cell line (AID 743012); also: nearly all actives have a fitted effect of over 60% in size; also: potency is read from the fitted curve at half-maximal effect
How it was run: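 Endpoint: CellTiter-Glo luminescence, 30 min RT. Cells: wild type DT40, 300/well. Exposure: compounds in DMSO, 40 h, 37 C/5% CO2, after ~0.5 h pre-incubation.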

[8] = qHTS assay for identifying genotoxic compounds that show differential cytotoxicity against isogenic chicken DT40 cell lines with known DNA damage response pathways - Rad54/Ku70 mutant cell line (AID 743015); also: nearly all actives have a fitted effect of over 60% in size; also: potency is read from the fitted curve at half-maximal effect
[9] = qHTS assay to identify small molecule antagonists of the androgen receptor (AR) signaling pathway - cell viability counter screen (AID 743033; also: nearly all actives have a fitted effect of over 45% in size; also: potency is read from the fitted curve at half-maximal effect)
[10] = target: Estrogen receptor (Homo sapiens) (UniProt P03372); experiment: qHTS assay to identify small molecule agonists of the estrogen receptor alpha (ER-alpha) signaling pathway (AID 743075; calls by dose curve;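 also: HEK293 GripTite cells with ER-alpha and UAS-driven beta-lactamase reporter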; also: potency is read from the fitted curve at half-maximal effect)
Chain of Estrogen receptor (Homo sapiens) (P03372 whole entry, looked up): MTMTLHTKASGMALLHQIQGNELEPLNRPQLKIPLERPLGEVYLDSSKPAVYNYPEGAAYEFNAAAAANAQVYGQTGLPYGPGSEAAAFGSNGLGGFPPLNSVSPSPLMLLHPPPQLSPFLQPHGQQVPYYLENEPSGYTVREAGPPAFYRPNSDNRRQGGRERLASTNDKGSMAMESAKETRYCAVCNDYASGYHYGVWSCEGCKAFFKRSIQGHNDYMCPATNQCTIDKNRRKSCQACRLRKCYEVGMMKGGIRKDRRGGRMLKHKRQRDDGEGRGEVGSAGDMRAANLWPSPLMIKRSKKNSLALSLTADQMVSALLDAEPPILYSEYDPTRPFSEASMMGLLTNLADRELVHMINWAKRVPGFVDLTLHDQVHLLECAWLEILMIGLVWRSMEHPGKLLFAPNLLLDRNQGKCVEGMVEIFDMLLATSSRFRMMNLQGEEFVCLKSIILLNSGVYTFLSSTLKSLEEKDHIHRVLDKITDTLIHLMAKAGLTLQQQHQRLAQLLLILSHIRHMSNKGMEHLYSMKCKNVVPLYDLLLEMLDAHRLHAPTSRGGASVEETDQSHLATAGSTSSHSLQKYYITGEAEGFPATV

[11] = target: Estrogen receptor (Homo sapiens) (UniProt P03372); experiment: qHTS assay to identify small molecule agonists of the estrogen receptor alpha (ER-alpha) signaling pathway using the BG1 cell line (AID 743079); also: nearly all actives have a fitted effect of over 20% in size; also: potency is read from the fitted curve at half-maximal effect
[12] = qHTS assay to identify small molecule antagonists of the estrogen receptor alpha (ER-alpha) signaling pathway using the BG1 cell line (AID 743080; calls by dose curve;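 also: BG1 cells stimulated with 17beta-estradiol alongside compound; series mostly up to about 70 µM; nearly all actives have a fitted effect of over 25% in size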)
How it was run: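 BG1-Luc-4E2 cells (endogenous full-length ER-alpha, 4xERE luciferase) hormone-starved 5 days in charcoal-stripped FBS, plated 4,000/well for 24 h, then compound plus 17beta-estradiol for 21.5 h at 37 C; ONE-Glo luminescence read.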

[13] = target: Aryl hydrocarbon receptor (Homo sapiens) (UniProt P35869); experiment: qHTS assay to identify small molecule that activate the aryl hydrocarbon receptor (AhR) signaling pathway (AID 743085); also: nearly all actives have a fitted effect of over 15% in size; also: potency is read from the fitted curve at half-maximal effect;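 as to activation: HG2L7.5c1 human HepG2 liver cells with stably integrated DRE-driven firefly reporter; series mostly up to about 70 µM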
Chain of Aryl hydrocarbon receptor (Homo sapiens) (P35869 whole entry, looked up): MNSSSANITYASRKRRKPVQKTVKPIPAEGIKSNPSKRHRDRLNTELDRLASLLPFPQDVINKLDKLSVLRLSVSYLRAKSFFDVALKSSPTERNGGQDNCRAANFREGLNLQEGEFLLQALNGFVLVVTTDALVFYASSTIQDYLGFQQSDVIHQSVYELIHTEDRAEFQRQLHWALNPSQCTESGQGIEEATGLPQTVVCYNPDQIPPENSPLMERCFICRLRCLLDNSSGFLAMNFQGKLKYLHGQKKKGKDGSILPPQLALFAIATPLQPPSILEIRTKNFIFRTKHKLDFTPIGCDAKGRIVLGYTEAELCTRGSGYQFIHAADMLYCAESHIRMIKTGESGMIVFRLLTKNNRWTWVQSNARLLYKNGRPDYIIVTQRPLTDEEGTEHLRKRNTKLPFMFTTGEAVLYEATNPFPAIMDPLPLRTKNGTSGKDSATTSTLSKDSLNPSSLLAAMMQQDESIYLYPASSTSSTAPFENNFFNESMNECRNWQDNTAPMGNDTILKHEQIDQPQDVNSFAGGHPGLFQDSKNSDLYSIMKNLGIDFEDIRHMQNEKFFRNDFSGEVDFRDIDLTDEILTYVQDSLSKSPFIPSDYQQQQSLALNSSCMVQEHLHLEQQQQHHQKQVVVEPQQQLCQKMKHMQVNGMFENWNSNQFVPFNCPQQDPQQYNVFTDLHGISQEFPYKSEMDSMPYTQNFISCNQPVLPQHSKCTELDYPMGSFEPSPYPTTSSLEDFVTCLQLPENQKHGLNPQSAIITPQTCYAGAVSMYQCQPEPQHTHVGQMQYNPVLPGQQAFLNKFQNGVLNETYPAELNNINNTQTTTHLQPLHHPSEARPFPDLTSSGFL
How it was run: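 HepG2 cells stably carrying a 20-DRE firefly luciferase reporter (HG2L7.5c1) treated with compound for 24 hr at 37C. Luciferase read by ONE-Glo luminescence, with CellTiter-Fluor viability read first.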

[14] = target: Peroxisome proliferator-activated receptor gamma (Homo sapiens) (UniProt P37231); experiment: qHTS assay to identify small molecule agonists of the peroxisome proliferator-activated receptor gamma (PPARg) signaling pathway (AID 743094; active = well fitted activation curve with a large enough effect in the signal ratio in the repeat runs, not every such curve was filed as active; inconclusive = weak or mixed curves, or effect the other way; inactive = no such curve, though single readings can be large or run the other way; the % refers to the signal ratio)
Chain of Peroxisome proliferator-activated receptor gamma (Homo sapiens) (P37231 whole entry, looked up): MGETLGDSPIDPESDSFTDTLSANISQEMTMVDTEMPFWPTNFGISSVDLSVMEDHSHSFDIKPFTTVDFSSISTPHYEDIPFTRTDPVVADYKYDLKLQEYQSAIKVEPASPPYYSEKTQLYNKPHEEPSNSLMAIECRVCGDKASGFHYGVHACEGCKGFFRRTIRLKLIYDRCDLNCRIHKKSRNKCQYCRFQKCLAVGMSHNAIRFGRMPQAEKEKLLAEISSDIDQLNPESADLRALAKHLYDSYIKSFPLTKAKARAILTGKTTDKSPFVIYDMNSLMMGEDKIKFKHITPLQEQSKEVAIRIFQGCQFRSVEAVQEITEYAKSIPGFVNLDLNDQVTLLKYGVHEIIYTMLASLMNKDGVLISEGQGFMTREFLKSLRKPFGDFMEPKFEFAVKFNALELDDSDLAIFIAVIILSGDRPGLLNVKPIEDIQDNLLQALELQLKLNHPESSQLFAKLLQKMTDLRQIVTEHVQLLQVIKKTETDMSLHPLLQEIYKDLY
How it was run: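 Fluorescence-based beta-lactamase readout in HEK293H PPARg UAS-bla cells after 17 h compound exposure (37C) and 1 h B/G FRET substrate incubation at room temperature.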

[15] = target: Nuclear receptor subfamily 1 group I member 2 (Homo sapiens) (UniProt O75469); experiment: CYP3A4 induction through human pregnane X receptor (PXR) by small molecules, qHTS assay (AID 1346984); also: nearly all actives have a fitted effect of over 40% in size; also: potency is read from the fitted curve at half-maximal effect
How it was run: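 After 24 h at 37C with compound, DPX-2 cells (HepG2, co-transfected PXR response element and CYP3A4 promoter-luciferase) got 3uM final P450-Glo Luciferin-IPA for 3 h; One-Glo luminescence followed.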

[16] = target: Nuclear receptor subfamily 1 group I member 2 (Homo sapiens) (UniProt O75469); experiment: Human pregnane X receptor (PXR) activation by small molecules, qHTS assay (AID 1346985); also: nearly all actives have a fitted effect of over 40% in size; also: potency is read from the fitted curve at half-maximal effect
How it was run: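 DPX-2 cells (HepG2 co-transfected with a PXR response element and a CYP3A4-promoter luciferase construct) were seeded at 2,000 per well, rested 5 hr at 37C, then exposed to DMSO-dissolved compounds for 24 hr. Activation was read as luciferase luminescence.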

[17] = qHTS assay for small molecule agonists of the p53 signaling pathway (AID 651631; calls by dose curve; also: nearly all actives have a fitted effect of over 15% in size; also: potency is read from the fitted curve at half-maximal effect)
How it was run: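 HCT-116 cells carrying a beta-lactamase reporter under p53 response elements were dosed with compound for 16 h at 37 °C. LiveBLAzer B/G FRET substrate was then added for 2 h at room temperature, and fluorescence intensity was read to detect pathway agonism.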

[18] = qHTS assay for small molecule agonists of the p53 signaling pathway - cell viability (AID 651633; calls by dose curve; also: nearly all actives have a fitted effect of over 30% in size; also: potency is read from the fitted curve at half-maximal effect)
How it was run: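 p53RE-bla cells, seeded at 4,000 per well and rested 5 h at 37 C/5% CO2, received compounds in DMSO for 16 h at 37 C. CellTiter-Glo was then added, and luminescence was read after 30 min at room temperature to gauge cytotoxicity.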

[19] = qHTS assay to test for compound auto fluorescence at 535 nm (green) in HEK293 cell free culture (AID 720682)
How it was run: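 Green-label autofluorescence (485 nm excitation, 535 nm emission) measured on compound added to cell-free culture medium (DMEM, 10% FBS). Output is expressed relative to fluorescein.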

[20] = qHTS assay for identifying genotoxic compounds that show differential cytotoxicity against isogenic chicken DT40 cell lines with known DNA damage response pathways - Rev3 mutant cell line (AID 743014); also: nearly all actives have a fitted effect of over 55% in size; also: potency is read from the fitted curve at half-maximal effect

Measured: Potency

CCCCC[C@@H](O)C1C(=O)OC(C)[C@H](O)/C=C/C=C/C=C/C=C/C=C(\C)C(O)C(O)C(O)C[C@H](O)C[C@H](O)C[C@H](O)C[C@H](O)C[C@@H]1O (stereo partly specified)
inactive: [1] | [2] | [3] | [4] | [5] | [6] | [7] | [8] | [9] | [10] | [11] | [12] | [13] | [14] | [15] | [16]

CN=C1CN(O)C(c2ccccc2)=c2cc(Cl)ccc2=N1
inactive: [17] | [18] | [1] | [2] | [3] | [19] | [5] | [6] | [7] | [8] | [9] | [10] | [11] | [12] | [13] | [14] | [15] | [16]

CCCC(C)C1(CC)C(=O)NC(=O)NC1=O (stereo unspecified)
inactive: [1] | [2] | [3] | [4] | [5] | [7] | [8] | [9] | [10] | [11] | [12] | [13] | [14] | [15] | [16]

CC(=O)O[C@H]1C[C@H](O[C@H]2[C@@H](O)C[C@H](O[C@H]3[C@@H](O)C[C@H](OC4CC[C@@]5(C)[C@H](CC[C@@H]6[C@@H]5CC[C@]5(C)[C@@H](C7=CC(=O)OC7)CC[C@]65O)C4)O[C@@H]3C)O[C@@H]2C)O[C@H](C)[C@H]1O[C@@H]1O[C@H](CO)[C@@H](O)[C@H](O)[C@H]1O (stereo partly specified)
inactive: [2] | [19] | [5] | [10] | [13] | [15] | [16]
active: [18] 0.0473 µM | [7] 0.473 µM | [20] 0.473 µM | [8] 0.596 µM | [9] 0.107 µM

CNC(=O)Oc1ccccc1C(=O)Nc1ccccc1
inactive: [18] | [2] | [3] | [19] | [4] | [6] | [10] | [14]
active: [7] 29.8 µM | [8] 29.8 µM | [13] 23.7 µM | [15] 14.1 µM | [16] 22.4 µM

CC(=O)O[C@H]1CC[C@H]2[C@@H]3CCC4=CC(=O)CCC4=C3C=C[C@]12C
active: [6] 2.68 µM | [7] 23.7 µM | [10] 2.68 µM [inconclusive] | [11] 0.531 µM
inactive: [17] | [18] | [2] | [3] | [4] | [5] | [9] | [12] | [13] | [14] | [15] | [16]

CCC(=O)O[C@]1(c2ccccc2)CCN(C)C[C@H]1C
inactive: [17] | [18] | [1] | [3] | [19] | [4] | [5] | [9] | [10] | [11] | [12] | [13] | [14] | [15] | [16]
active: [7] 21.1 µM

CCCCCCC(=O)O[C@H]1CC[C@H]2[C@@H]3CC[C@H]4CC(=O)C=C(C)[C@]4(C)[C@H]3CC[C@]12C
active: [10] 6.74 µM [inconclusive] | [11] 2.11 µM
inactive: [1] | [2] | [3] | [4] | [5] | [20] | [8] | [12] | [13] | [14] | [15] | [16]

O=[N+]([O-])c1cc(I)c(O)c(I)c1
active: [17] 5.31 µM | [18] 3.76 µM
inactive: [1] | [2] | [3] | [19] | [4] | [5] | [13] | [15] | [16]

C=CCN1CC[C@]23c4c5ccc(O)c4O[C@H]2[C@@H](O)C=C[C@H]3[C@H]1C5
inactive: [18] | [2] | [3] | [19] | [4] | [5] | [7] | [20] | [8] | [13] | [14] | [15] | [16]

C[N+]1([O-])[C@@H]2CC[C@H]1CC(OC(=O)C(CO)c1ccccc1)C2 (stereo partly specified)
inactive: [1] | [2] | [3] | [19] | [5] | [6] | [7] | [20] | [8] | [9] | [10] | [11] | [12] | [14] | [15] | [16]

OC[C@@H](O)[C@H]1O[C@@H]2O[C@@H](C(Cl)(Cl)Cl)O[C@@H]2[C@H]1O
inactive: [1] | [2] | [3] | [19] | [4] | [5] | [6] | [7] | [20] | [8] | [10] | [11] | [12] | [13] | [14] | [15] | [16]

CCCCCCCCCC(=O)O[C@H]1CC[C@H]2[C@@H]3CCC4=CC(=O)CC[C@]4(C)[C@H]3CC[C@]12C
inactive: [18] | [1] | [2] | [3] | [4] | [5] | [7] | [20] | [8] | [12] | [13] | [14] | [15] | [16]
active: [10] 10.7 µM [inconclusive] | [11] 0.335 µM

CC(N)Cc1ccc(O)cc1 (stereo unspecified)
inactive: [17] | [18] | [1] | [2] | [3] | [19] | [4] | [5] | [6] | [7] | [20] | [8] | [10] | [11] | [12] | [13] | [14] | [15] | [16]

C/C(=C\c1csc(C)n1)[C@@H]1C[C@@H]2O[C@]2(C)CCC[C@H](C)[C@H](O)[C@@H](C)C(=O)C(C)(C)[C@@H](O)CC(=O)O1
inactive: [18] | [1] | [2] | [3] | [19] | [4] | [11] | [13] | [14] | [15]
active: [7] 0.0019 µM | [20] 0.0024 µM | [8] 0.0038 µM | [16] 7.94 µM
